About 2,600 (16%) of roughly 16,000 compounds were called active. About 20% were inconclusive and are not listed. These entries were drawn from the full list. Unmarked numbers belong to inactive results. The call rests on the fitted dose curve; in most records, active means well fitted curve in the direction sought with a large enough effect; inconclusive means small, poorly fitted or top-dose-only effect, or effect the other way; inactive means no such curve, though single readings can be large or run the other way.
The compounds below were run against Cytochrome P450 2D6 (Homo sapiens) (UniProt P10635) (assay: Cytochrome panel assay with activity outcomes). Settings: recombinant CYP, pro-luciferin dealkylation, luminescence, p450-cyp2d6; series mostly up to 57.1 µM.
Sequence of Cytochrome P450 2D6 (Homo sapiens) (P10635 whole entry, looked up): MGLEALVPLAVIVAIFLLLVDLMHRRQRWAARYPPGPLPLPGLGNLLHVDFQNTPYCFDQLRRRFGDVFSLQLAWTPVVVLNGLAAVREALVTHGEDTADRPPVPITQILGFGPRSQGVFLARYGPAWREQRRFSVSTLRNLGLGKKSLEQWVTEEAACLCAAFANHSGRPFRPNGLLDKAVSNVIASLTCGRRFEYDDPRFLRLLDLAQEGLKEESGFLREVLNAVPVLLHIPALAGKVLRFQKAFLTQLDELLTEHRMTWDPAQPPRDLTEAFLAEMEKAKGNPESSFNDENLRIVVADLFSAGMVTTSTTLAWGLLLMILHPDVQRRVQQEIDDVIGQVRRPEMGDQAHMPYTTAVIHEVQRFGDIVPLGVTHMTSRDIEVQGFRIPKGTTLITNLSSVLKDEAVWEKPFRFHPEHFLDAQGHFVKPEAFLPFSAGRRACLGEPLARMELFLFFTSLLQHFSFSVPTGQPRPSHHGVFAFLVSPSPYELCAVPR
On the % scale 0 is the no-effect control and ±100 the full control effect.

Row | Compound | AC50 | activity, negative = inhibition
1 | C[C@@H](O)[C@H]1C(=O)N2C(C(=O)O)=C(S[C@@H]3CN[C@H](C(=O)N(C)C)C3)[C@H](C)[C@H]12 | – | 4.97% [at 25.6 µM]
2 | COc1cc(OC)c2c(c1Cl)O[C@@]1(C2=O)[C@H](C)CC(=O)C[C@@H]1OC | inactive | –
3 | O=C1CN2CCN(CC2)CC(=O)Nc2ccc(cc2)S(=O)(=O)c2ccc(cc2)NC(=O)CN2CCN(CC2)CC(=O)Nc2ccc(cc2)S(=O)(=O)c2ccc(cc2)N1 | – | 0.0037% [at 11.4 µM]
4 | CCC(=O)NC(=S)N1CCN(c2ccc([N+](=O)[O-])cc2Cl)CC1 | inactive | –
5 | N[C@H](C(=O)O)[C@@H]1[C@@H](C(=O)O)C1(F)F | 0.1 µM (active) | –
6 | C[N+](C)(C)CC(=O)O | inactive | –
7 | COC(=O)[C@H]1C[C@@H]1[C@H](NC(=O)c1cccnc1)c1ccccc1 | inactive | –
8 | CCOc1ccc2[nH]c(=O)c(CN(CCc3ccccc3)C(=O)N3CCOCC3)cc2c1 | inactive | –
9 | CC(C)NC(=O)N1CCC2(CC1)CCN(S(C)(=O)=O)CC2 | 15.8 µM (active) | –
10 | CO[C@@H]1COC(=O)C/C=C\[C@H](C)[C@H](OC)COC(=O)[C@H]2CCCN2C(=O)C/C=C\[C@H]1C | – | 6.57% [at 11.4 µM]
11 | O=C(CSc1nc2ccccc2c(=O)n1NC(=O)c1ccccc1)c1ccc(Cl)cc1 | inactive | –
12 | c1cncc(CNc2nc(-c3ccc4c(c3)OCO4)nc3ccccc23)c1 | 12.6 µM (active) | –
13 | CSCC[C@H](NC(=O)c1nn(C)c(=O)c2ccccc12)c1nc2ccccc2[nH]1 | inactive | –
14 | C[C@H]1[C@H](C)OC(=O)C[C@H](O)C[C@H](O)C[C@H](O)CC[C@H](O)[C@H](O)CC(=O)C[C@H](O)[C@H](C(=O)O)[C@H](O)C[C@H](O[C@@H]2O[C@@H](C)[C@H](O)[C@@H](N)[C@@H]2O)C=CC=CC=CC=CCCC=CC=C[C@@](C)(O)[C@H]1O | – | -1.84% [at 11.4 µM]
15 | CCCCc1c2ccccc2nc2[nH]c3ccccc3c12 | inactive | –
16 | O=C(CSc1ccc(Cl)cc1)Nc1ccc(N2CCN(C(=O)c3ccc(Cl)cc3)CC2)cc1 | inactive | –
17 | Cc1noc(NS(=O)(=O)c2ccc(NC(=O)c3ccc(Br)o3)cc2)c1C | inactive | –
18 | O=C1C2=CC[C@@H]3C(=O)N(c4ccc(F)cc4F)C(=O)[C@H]3[C@H]2[C@H](O)[C@H]2O[C@H]12 | – | 6.42% [at 11.4 µM]
19 | CCSC[C@@H](N)C(=O)O | – | -5.75% [at 11.4 µM]
20 | NS(=O)(=O)c1nc(S(=O)(=O)O)c2[nH]cnc2n1 | – | 10.8% [at 11.4 µM]
21 | O=c1c(-c2ccc(F)c(F)c2)nc2cncnc2n1Cc1ccccc1Cl | inactive | –
